# Assay results reported in publication PMC7862700, “An all-to-all approach to the identification of sequence-specific readers for epigenetic DNA modifications on cytosine”.
# Assays:
# Experiment in all cases: DAPPL (digital affinity profiling via proximity ligation, sequencing); 10 mM Tris-HCl pH 7.5, 50 mM NaCl, 1 mM DTT, 4% glycerol, room temperature, 30 min; GST-TFs on glutathione beads, 16-mer random dsDNA library, 0.1% formaldehyde crosslink after washing; high values mean tight binding
# FEV = target: T1, FEV (Homo sapiens, UniProt Q99581 1-238); details: protein: recombinant; tags: N-terminal GST; dsDNA, one strand shown
# T1 sequence: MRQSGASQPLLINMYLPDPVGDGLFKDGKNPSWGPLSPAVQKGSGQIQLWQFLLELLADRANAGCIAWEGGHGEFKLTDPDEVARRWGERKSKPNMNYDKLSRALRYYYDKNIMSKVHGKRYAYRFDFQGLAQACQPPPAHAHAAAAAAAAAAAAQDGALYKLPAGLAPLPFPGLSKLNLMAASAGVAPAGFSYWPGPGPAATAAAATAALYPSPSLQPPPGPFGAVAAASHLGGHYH
# In short: (§1)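 Sequencing on an Illumina NextSeq500 followed washing, crosslinking with 0.1% formaldehyde, proximity ligation (BsaI/T4 ligase, 1 h, 37 °C) and PCR amplification of pools that had been incubated for 30 min at room temperature with 200 nmole of a random double-stranded 16-mer DNA library in Tris/NaCl/DTT/glycerol buffer. Each pool held DNA-barcoded human transcription factors, expressed in yeast as GST fusions and captured on glutathione beads, plus a tag-only sample. Binding signal is a hexamer's read frequency for a factor divided by its frequency in the tag-only sample.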
# ETV5 = ETV5 (Homo sapiens, UniProt P41161 1-510); details: protein: recombinant; tags: N-terminal GST; dsDNA, one strand shown
# ETV5, sequence (P41161 whole entry): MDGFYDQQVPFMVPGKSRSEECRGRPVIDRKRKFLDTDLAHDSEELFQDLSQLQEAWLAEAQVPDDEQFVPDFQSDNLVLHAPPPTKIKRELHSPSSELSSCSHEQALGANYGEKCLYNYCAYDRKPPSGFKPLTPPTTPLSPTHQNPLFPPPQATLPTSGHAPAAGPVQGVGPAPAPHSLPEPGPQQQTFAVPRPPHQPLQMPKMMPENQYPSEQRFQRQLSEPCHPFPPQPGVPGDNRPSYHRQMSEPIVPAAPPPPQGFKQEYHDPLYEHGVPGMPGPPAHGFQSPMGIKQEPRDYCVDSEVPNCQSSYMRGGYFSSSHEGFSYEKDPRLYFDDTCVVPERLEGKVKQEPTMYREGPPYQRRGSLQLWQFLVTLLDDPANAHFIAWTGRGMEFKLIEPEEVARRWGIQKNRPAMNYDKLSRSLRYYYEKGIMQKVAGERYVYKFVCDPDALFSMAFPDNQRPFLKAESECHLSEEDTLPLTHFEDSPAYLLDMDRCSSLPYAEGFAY
# In short: as §1
# HSF1 = HSF1 (Homo sapiens, UniProt Q00613 1-529); details: protein: recombinant; tags: N-terminal GST; chain copies: 3; dsDNA, one strand shown
# HSF1, sequence (Q00613 whole entry): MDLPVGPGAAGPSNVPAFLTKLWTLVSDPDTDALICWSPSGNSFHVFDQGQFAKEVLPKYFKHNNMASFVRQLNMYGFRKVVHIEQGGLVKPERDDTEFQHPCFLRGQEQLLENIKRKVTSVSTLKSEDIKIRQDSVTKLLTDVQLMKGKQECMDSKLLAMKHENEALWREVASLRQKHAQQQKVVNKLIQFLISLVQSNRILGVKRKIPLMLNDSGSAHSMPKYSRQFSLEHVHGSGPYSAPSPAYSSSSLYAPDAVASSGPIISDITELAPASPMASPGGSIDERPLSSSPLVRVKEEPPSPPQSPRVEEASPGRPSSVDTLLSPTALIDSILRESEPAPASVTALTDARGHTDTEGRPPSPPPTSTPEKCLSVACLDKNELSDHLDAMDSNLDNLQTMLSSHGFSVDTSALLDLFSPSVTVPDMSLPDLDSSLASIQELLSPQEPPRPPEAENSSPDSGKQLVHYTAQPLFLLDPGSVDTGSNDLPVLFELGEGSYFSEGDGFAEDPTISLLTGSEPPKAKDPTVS
# In short: as §1
# SPIC = target: T2, SPIC (Homo sapiens, UniProt Q8N5J4 1-248); details: protein: recombinant; tags: N-terminal GST; dsDNA, one strand shown
# T2 sequence: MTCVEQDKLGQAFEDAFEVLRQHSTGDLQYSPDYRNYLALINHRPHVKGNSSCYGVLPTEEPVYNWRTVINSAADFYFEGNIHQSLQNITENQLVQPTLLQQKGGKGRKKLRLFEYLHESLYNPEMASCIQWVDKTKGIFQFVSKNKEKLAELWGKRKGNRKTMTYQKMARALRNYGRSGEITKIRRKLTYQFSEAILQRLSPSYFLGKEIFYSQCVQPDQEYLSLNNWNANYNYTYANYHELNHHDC
# In short: as §1
# ELF4 = ELF4 (Homo sapiens, UniProt Q99607 1-663); details: protein: recombinant; tags: N-terminal GST; dsDNA, one strand shown
# ELF4, sequence (Q99607 whole entry): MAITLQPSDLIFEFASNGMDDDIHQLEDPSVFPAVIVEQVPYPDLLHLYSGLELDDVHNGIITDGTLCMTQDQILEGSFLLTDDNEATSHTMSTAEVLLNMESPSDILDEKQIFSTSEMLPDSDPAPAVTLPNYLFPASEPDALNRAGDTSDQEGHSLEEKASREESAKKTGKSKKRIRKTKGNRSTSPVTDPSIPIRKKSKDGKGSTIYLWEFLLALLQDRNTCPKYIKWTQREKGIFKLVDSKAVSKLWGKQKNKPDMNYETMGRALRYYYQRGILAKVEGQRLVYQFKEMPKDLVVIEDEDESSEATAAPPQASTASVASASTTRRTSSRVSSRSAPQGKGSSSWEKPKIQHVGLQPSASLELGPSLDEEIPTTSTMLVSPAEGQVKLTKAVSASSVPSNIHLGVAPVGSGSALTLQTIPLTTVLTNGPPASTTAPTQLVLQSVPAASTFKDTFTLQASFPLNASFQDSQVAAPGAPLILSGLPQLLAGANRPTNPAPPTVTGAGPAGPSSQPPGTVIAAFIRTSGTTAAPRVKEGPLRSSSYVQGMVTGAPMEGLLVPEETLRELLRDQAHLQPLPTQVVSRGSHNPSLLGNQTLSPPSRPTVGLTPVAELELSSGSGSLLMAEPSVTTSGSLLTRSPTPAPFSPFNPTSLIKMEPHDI
# In short: as §1
# ELK4 = target: T3, ELK4 (Homo sapiens, UniProt P28324-2 1-405); details: protein: recombinant; tags: N-terminal GST; dsDNA, one strand shown
# T3 sequence: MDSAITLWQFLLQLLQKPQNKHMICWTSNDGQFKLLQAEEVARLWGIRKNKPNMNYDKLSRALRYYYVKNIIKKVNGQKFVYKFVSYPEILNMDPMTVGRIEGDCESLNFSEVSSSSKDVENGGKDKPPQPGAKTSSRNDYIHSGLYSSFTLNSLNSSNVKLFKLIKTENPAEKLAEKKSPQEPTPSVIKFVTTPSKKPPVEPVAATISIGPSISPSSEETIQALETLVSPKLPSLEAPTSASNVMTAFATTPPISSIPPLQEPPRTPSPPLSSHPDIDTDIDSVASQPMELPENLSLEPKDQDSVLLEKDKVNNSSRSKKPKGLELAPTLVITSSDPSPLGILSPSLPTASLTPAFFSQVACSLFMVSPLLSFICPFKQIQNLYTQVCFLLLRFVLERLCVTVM
# In short: as §1
# ETV2 = target: T4, ETV2 (Homo sapiens, UniProt O00321 1-342); details: protein: recombinant; tags: N-terminal GST; dsDNA, one strand shown
# T4 sequence: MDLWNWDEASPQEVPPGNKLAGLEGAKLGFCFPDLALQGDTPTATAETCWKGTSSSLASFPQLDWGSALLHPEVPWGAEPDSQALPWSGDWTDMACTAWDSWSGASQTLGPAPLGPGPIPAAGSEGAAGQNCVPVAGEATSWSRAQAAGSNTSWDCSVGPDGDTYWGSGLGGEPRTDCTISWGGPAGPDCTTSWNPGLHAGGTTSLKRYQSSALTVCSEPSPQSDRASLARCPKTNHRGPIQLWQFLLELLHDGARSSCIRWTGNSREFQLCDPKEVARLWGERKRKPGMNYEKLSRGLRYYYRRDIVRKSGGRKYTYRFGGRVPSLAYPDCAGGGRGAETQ
# In short: as §1
# ELF3 = target: T5, ELF3 (Homo sapiens, UniProt P78545 1-371); details: protein: recombinant; tags: N-terminal GST; dsDNA, one strand shown
# T5 sequence: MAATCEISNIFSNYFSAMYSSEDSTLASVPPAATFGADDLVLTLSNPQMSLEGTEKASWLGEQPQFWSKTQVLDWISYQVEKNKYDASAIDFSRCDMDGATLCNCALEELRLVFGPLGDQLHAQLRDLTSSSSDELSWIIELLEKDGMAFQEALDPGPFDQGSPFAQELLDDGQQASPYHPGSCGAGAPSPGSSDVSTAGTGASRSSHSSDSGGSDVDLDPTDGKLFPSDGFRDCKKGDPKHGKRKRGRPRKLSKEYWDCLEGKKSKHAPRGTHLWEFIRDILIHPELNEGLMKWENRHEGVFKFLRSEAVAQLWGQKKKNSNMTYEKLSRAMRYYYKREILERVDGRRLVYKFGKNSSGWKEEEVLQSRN
# In short: as §1
# CRX = CRX (Homo sapiens, UniProt O43186 1-299); details: protein: recombinant; tags: N-terminal GST; dsDNA, one strand shown
# CRX, sequence (O43186 whole entry): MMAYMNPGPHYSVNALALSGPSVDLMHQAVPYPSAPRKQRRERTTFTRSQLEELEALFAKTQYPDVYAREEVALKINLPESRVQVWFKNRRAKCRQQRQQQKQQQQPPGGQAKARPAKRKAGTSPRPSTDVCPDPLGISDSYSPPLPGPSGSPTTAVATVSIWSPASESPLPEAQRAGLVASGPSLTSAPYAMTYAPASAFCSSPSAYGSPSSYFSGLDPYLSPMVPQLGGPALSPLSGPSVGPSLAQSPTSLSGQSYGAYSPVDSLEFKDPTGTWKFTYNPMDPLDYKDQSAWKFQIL
# In short: as §1
# ETV1 = ETV1 (Homo sapiens, UniProt P50549 1-477); details: protein: recombinant; tags: N-terminal GST; dsDNA, one strand shown
# ETV1, sequence (P50549 whole entry): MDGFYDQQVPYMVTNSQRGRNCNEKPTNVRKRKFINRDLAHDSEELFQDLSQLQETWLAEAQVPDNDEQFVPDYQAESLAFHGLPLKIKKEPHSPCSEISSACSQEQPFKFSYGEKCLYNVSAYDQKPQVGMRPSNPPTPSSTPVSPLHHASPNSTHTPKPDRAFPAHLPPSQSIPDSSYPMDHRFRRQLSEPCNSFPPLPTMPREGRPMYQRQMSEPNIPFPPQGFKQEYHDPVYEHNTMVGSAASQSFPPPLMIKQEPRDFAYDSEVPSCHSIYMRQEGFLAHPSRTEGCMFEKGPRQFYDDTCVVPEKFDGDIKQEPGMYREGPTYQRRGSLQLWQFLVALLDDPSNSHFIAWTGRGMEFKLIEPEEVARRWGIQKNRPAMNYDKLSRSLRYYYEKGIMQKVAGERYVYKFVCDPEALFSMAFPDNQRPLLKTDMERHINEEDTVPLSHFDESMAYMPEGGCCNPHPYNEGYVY
# In short: as §1
# ERF = target: T6, ERF (Homo sapiens, UniProt P50548 1-548); details: protein: recombinant; tags: N-terminal GST; dsDNA, one strand shown
# T6 sequence: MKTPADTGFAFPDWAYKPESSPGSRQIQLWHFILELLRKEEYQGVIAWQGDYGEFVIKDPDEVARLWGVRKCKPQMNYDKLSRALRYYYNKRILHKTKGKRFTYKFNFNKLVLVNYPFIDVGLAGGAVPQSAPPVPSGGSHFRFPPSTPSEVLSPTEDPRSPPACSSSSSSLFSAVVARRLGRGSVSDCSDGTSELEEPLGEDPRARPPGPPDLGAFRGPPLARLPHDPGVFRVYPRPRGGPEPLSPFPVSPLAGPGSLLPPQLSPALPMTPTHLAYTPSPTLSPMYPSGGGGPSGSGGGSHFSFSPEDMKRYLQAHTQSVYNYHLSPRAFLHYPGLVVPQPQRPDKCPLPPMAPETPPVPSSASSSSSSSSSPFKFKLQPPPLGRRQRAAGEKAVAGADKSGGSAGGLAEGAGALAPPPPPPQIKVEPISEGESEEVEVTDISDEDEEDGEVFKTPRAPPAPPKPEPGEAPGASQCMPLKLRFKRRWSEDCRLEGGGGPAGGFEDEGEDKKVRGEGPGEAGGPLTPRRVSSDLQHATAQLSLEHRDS
# In short: as §1
# ETV3L = target: T7, ETV3L (Homo sapiens, UniProt Q6ZN32 1-361); details: protein: recombinant; tags: N-terminal GST; dsDNA, one strand shown
# T7 sequence: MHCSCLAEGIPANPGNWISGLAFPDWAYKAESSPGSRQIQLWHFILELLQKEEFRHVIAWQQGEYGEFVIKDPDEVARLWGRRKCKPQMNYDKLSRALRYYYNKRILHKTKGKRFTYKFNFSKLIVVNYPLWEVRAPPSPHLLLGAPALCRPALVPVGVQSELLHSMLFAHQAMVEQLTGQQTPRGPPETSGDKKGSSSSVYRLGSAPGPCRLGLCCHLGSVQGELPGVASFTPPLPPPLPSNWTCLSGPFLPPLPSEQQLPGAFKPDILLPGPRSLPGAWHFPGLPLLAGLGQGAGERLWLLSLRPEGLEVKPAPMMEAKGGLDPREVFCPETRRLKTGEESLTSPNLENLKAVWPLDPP
# In short: as §1
# ETS2 = target: T8, ETS2 (Homo sapiens, UniProt P15036 1-469); details: protein: recombinant; tags: N-terminal GST; dsDNA, one strand shown
# T8 sequence: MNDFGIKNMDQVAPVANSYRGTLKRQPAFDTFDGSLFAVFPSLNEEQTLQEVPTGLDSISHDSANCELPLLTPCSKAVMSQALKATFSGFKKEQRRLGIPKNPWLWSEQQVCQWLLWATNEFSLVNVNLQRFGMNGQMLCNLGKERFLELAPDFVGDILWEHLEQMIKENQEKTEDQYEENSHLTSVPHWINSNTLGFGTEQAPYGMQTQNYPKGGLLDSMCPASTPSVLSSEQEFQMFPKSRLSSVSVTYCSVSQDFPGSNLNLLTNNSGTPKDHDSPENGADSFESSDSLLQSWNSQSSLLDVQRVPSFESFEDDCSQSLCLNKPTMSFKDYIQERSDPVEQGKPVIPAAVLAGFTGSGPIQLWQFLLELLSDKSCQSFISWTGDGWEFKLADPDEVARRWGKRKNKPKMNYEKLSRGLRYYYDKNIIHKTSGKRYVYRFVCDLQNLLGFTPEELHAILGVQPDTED
# In short: as §1
# SPDEF = target: T9, SPDEF (Homo sapiens, UniProt O95238 1-335); details: protein: recombinant; tags: N-terminal GST; dsDNA, one strand shown
# T9 sequence: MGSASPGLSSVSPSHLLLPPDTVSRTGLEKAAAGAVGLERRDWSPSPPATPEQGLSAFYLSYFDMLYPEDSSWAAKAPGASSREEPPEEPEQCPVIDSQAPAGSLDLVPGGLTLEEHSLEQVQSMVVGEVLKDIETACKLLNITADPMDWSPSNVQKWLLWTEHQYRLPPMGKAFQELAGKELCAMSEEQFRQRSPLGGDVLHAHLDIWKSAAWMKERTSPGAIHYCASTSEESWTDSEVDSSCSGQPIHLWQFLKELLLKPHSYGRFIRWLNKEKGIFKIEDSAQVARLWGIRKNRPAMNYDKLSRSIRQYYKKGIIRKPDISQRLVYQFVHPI
# In short: as §1
# ETV7 = target: T10, ETV7 (Homo sapiens, UniProt Q9Y603 1-341); details: protein: recombinant; tags: N-terminal GST; dsDNA, one strand shown
# T10 sequence: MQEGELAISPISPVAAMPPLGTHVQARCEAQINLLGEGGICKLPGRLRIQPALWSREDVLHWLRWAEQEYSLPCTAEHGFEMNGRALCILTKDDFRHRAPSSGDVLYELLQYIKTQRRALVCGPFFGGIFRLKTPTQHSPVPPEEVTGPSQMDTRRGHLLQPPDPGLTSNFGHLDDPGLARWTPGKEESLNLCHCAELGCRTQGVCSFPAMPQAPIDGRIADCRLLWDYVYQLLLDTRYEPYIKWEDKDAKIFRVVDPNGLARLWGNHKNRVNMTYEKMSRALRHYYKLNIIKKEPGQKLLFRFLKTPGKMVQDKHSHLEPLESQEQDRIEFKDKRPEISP
# In short: as §1
# ELF5 = target: T11, ELF5 (Homo sapiens, UniProt Q9UKW6-2 1-255); details: protein: recombinant; tags: N-terminal GST; dsDNA, one strand shown
# T11 sequence: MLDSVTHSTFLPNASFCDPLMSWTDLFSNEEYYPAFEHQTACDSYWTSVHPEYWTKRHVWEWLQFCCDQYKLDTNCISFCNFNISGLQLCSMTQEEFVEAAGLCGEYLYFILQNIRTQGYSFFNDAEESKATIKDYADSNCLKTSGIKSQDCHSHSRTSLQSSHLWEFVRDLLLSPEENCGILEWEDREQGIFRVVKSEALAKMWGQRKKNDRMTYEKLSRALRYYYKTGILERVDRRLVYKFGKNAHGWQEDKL
# In short: as §1
# ETV3 = target: T12, ETV3 (Homo sapiens, UniProt P41162-2 1-143); details: protein: recombinant; tags: N-terminal GST; dsDNA, one strand shown
# T12 sequence: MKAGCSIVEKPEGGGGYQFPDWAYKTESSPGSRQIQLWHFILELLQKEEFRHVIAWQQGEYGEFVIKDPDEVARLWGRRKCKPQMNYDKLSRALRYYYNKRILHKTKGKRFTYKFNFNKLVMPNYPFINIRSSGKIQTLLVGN
# In short: as §1
# ETV6 = ETV6 (Homo sapiens, UniProt P41212 1-452); details: protein: recombinant; tags: N-terminal GST; dsDNA, one strand shown
# ETV6, sequence (P41212 whole entry): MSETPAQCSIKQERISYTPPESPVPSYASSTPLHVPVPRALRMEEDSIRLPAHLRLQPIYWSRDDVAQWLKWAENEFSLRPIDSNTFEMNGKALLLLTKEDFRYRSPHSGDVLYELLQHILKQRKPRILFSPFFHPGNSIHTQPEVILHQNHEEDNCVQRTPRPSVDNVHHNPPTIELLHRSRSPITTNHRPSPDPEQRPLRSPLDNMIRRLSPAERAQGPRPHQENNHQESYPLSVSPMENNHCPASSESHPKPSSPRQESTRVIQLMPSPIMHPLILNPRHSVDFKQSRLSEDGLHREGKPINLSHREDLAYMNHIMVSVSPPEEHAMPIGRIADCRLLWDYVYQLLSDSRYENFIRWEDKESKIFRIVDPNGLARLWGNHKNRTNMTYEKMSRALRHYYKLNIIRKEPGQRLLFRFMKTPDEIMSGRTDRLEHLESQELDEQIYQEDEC
# In short: as §1
sequence,measurement,setting,value
ACTCAT,binding signal,FEV,"1.32 fold enrichment (6-mer frequency, TF over GST control)"
same,binding signal,ETV5,"1.32 fold enrichment (6-mer frequency, TF over GST control)"
same,binding signal,HSF1,"1.13 fold enrichment (6-mer frequency, TF over GST control)"
same,binding signal,SPIC,"1.26 fold enrichment (6-mer frequency, TF over GST control)"
same,binding signal,ELF4,"1.35 fold enrichment (6-mer frequency, TF over GST control)"
same,binding signal,ELK4,"1.32 fold enrichment (6-mer frequency, TF over GST control)"
same,binding signal,ETV2,"1.42 fold enrichment (6-mer frequency, TF over GST control)"
same,binding signal,ELF3,"1.13 fold enrichment (6-mer frequency, TF over GST control)"
same,binding signal,CRX,"1.19 fold enrichment (6-mer frequency, TF over GST control)"
same,binding signal,ETV1,"1.35 fold enrichment (6-mer frequency, TF over GST control)"
same,binding signal,ERF,"1.39 fold enrichment (6-mer frequency, TF over GST control)"
same,binding signal,ETV3L,"1.26 fold enrichment (6-mer frequency, TF over GST control)"
same,binding signal,ETS2,"1.29 fold enrichment (6-mer frequency, TF over GST control)"
same,binding signal,SPDEF,"1.24 fold enrichment (6-mer frequency, TF over GST control)"
same,binding signal,ETV7,"1.27 fold enrichment (6-mer frequency, TF over GST control)"
same,binding signal,ELF5,"1.32 fold enrichment (6-mer frequency, TF over GST control)"
same,binding signal,ETV3,"1.3 fold enrichment (6-mer frequency, TF over GST control)"
same,binding signal,ETV6,"1.31 fold enrichment (6-mer frequency, TF over GST control)"
